# The whole screen tested about 2,400 compounds, of which about 750 (31%) were called active. The list shows a part of the results. A number with no mark means an inactive call.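 Rule for the calls: active = median signal gain over dofetilide-blocked control wells reaching their mean plus 3 SD, so readout 1 at least 0; inactive = the rest.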
# Target: Voltage-gated inwardly rectifying potassium channel KCNH2 (Homo sapiens) (UniProt Q12809)
# Assay: hERG protection against dofetilide inhibition, confirmation, cell-based, thallium flux, duplicate retest, dofetilide IC70 (AID 1835)
# Details: hERG cell line, FluxOR thallium flux, dofetilide-blocked; at 10 µM; hits give high values
# Sequence of Voltage-gated inwardly rectifying potassium channel KCNH2 (Homo sapiens) (Q12809 whole entry, looked up): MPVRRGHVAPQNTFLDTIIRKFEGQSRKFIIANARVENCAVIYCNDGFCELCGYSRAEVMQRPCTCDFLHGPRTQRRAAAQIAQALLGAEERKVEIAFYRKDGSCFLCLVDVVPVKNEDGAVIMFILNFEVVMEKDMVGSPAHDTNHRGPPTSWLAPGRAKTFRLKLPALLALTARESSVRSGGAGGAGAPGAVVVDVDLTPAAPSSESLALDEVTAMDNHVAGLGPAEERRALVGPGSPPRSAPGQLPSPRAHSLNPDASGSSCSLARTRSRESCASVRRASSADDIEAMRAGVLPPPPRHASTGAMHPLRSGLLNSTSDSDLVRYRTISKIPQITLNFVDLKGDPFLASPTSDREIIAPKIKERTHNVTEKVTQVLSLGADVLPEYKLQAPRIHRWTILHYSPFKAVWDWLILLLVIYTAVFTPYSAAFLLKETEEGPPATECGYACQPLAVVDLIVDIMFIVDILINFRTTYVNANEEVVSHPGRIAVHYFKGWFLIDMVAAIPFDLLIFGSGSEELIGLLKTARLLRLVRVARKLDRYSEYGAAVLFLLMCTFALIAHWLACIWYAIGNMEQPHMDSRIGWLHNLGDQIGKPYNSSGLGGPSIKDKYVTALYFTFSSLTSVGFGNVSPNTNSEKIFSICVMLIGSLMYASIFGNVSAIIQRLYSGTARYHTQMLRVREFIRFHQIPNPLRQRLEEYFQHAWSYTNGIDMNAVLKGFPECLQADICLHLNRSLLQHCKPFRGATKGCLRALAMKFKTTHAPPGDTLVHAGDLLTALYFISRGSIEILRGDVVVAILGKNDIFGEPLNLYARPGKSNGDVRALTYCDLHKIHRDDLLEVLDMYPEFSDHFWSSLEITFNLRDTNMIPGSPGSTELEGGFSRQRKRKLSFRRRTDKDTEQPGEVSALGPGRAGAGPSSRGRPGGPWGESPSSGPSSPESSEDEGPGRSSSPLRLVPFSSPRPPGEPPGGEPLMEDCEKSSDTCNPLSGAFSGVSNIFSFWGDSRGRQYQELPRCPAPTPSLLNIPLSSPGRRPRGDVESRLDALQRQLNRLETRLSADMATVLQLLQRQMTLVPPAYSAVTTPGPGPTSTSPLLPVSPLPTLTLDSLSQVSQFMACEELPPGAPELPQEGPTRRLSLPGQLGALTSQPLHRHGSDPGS
row,SMILES,"activity increase over dofetilide control, less the hit threshold"
1,CN(C)/C(=N\S(=O)(=O)c1ccccc1)c1ccc(F)cc1,-9%
2,O=C(O)c1ccc(Cl)cc1Nc1nc2cc(Cl)ccc2o1,10% (active)
3,CCOC(=O)C1=NN(C(=O)c2ccccc2)C(O)(c2ccc(C)cc2)C1 (stereo unspecified),1% (active)
4,CC(C)(C)NC(=O)C(=O)NNC(=O)COc1ccccc1,-4%
5,Cc1ccc(N2CCN(C(=O)N3CCCC3)CC2)cc1C,5% (active)
6,COc1ccc(NC(=O)C2CC3CCC2C3)c(OC)c1 (stereo unspecified),-8%
7,Cc1c(-c2ccccc2)sc2nc[nH]c(=S)c12,52% (active)
8,CCOC(=O)c1c(NC(=S)NC)sc2c1CC(C)(C)SC2,79% (active)
9,O=c1[nH]c(=S)[nH]c2c1C(c1ccc(Br)cc1)c1c([nH]c(=S)[nH]c1=O)O2,-17%
10,CCOC(=O)N/N=C/C=C/c1ccccc1[N+](=O)[O-],4% (active)
11,O=C(Nc1ccc(Cl)c(-c2nc3ccccc3[nH]2)c1)c1cccnc1,-43%
12,O=C(Cn1nnc(-c2cccc(C(F)(F)F)c2)n1)N1CCCCCC1,-8%
13,Cn1ccnc1C(O)c1cccc(OCc2ccccc2)c1 (stereo unspecified),-10%
14,C/C(=N\Nc1nc2ccccc2s1)c1ccc(Br)s1,-11%
15,O=C(O)c1ccc2c3n(nc2c1)-c1ccc(Cl)cc1CO3,-7%
16,COc1ccc(C)cc1NC(=O)C(=O)NNC(=O)c1ccco1,55% (active)
17,Cc1ccc(NS(=O)(=O)c2ccc(NC(=O)c3ccccc3C(=O)O)cc2)cc1C,-5%
18,S=c1[nH]nc(-c2ccc(Cl)cc2)n1Cc1ccccc1,-13%
19,COc1ccccc1/C=C1\SC(=S)N(NS(=O)(=O)c2ccc(C)cc2)C1=O,-20%
20,O=C(NNC(=O)C12CC3CC(CC(O)(C3)C1)C2)c1ccccc1O,-4%
21,Nc1cccc2c1C(=O)N(CC(=O)NC13CC4CC(CC(C4)C1)C3)C2=O,-9%
22,O=C(NNc1nc2c(F)cccc2s1)c1cc(=O)c2ccccc2o1,6% (active)
23,CCOC(=O)N1CCN(C(=O)CSc2nnc(-c3ccccc3OC)o2)CC1,-8%
24,Cc1ccc(C(=C2C3C=CC2C2C(=O)NC(=O)C32)c2ccc(C)cc2)cc1 (stereo unspecified),-15%
25,CCOC(=O)c1c(-c2ccccc2)csc1NC(=S)NC,7% (active)
26,COc1ccc(C2CC(c3ccc(Cl)cc3Cl)Nc3nc(N)nn32)cc1OC (stereo unspecified),-10%

row,SMILES,"activity increase over dofetilide control, less the hit threshold"
1,COc1ccccc1-n1c(CCC(=O)O)ccc1-c1ccccc1,-12%
2,CCOC(=O)N1CCN(C(=O)c2ccc(C)c(S(=O)(=O)Nc3ccccc3)c2)CC1,-1%
3,CCCCN1C(=O)/C(=C2/Sc3ccc(Cl)cc3N2CC)SC1=S,42% (active)
4,COc1ccc([N+](=O)[O-])cc1N(CC(=O)NCc1ccco1)S(C)(=O)=O,-21%
5,CN(C(=S)NC(=O)c1ccc(F)cc1)C1CCCCC1,6% (active)
6,CCOC(=O)c1nnsc1NC(C)=O,-13%
7,COc1nnc(-c2ccc(C)c(S(=O)(=O)NC(C)(C)CO)c2)c2ccccc12,-17%
8,Brc1ccc(-c2noc(CCc3ccccc3)n2)cc1,-20%
9,CSc1nsc(SCC(=O)Nc2ccccc2C(=O)O)n1,2% (active)
10,Cc1csc2c(N3CCCCC3)ncnc12,-8%
11,CN(Cc1ccccc1)C(=O)CCc1ccccc1,12% (active)
12,O=C1CC(N2CCN(c3ccccc3Cl)CC2)C(=O)N1c1ccc(F)cc1 (stereo unspecified),-10%
13,COc1ccc(OCC(=O)Nc2c3c(nn2-c2ccc(OC)cc2)CS(=O)(=O)C3)cc1,-18%
14,CCOc1ccc(NC(=S)NS(=O)(=O)c2cc(Br)ccc2OCC)cc1,37% (active)
15,CCCN1Cc2cccc(C(=O)NCc3cccs3)c2C1=O,-21%
16,COc1cccc(NC(=O)c2nn(-c3ccc(OC)cc3OC)c(=O)c3ccccc23)c1,-8%
17,CCOc1cc(Br)c(C(=O)O)cc1OC,-17%
18,COc1ccc(CCNS(=O)(=O)c2csc(C(N)=O)c2)cc1OC,-14%
19,Fc1ccccc1N1CCN(c2cnc3ccccc3n2)CC1,-9%
20,O=c1cc(CN2CCN(S(=O)(=O)c3ccc4c(c3)OCCO4)CC2)c2ccc(O)cc2o1,-5%
21,S=c1nc(C2CCCCC2)[nH]c2ccccc12,4% (active)
22,O=C(NC(=S)Nc1nc(-c2ccc(Br)cc2)cs1)c1ccco1,10% (active)
23,CCOC(=O)c1n[nH]n2c1nc(=S)c1ccccc12,46% (active)
24,CCN1C(=O)/C(=C\c2ccc(-c3cccc(C(=O)OC)c3)o2)SC1=Nc1ccc(C(=O)O)cc1,-3%
25,CCC(=O)N1c2ccc(C)cc2C2=NNC(=S)NC21O (stereo unspecified),-6%
